The panel holds about 79,000 compounds, 15% with a hit somewhere; the sample as a whole holds those more often. Activity calls are given as the source filed them. Cut-off read from the data, not from the text of the source: active = growth inhibition above about 70%; inactive = the rest.
Tests used:
[1] = NCI Yeast Anticancer Drug Screen. Data for the rad52 strain (AID 147);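 note: 0% = growth of vehicle-treated control cultures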; details: S. cerevisiae rad52 mutant growth inhibition, active compounds read high
Summary of the method: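 Inhibition of yeast growth, referenced to vehicle controls, was the measured output for a strain with defective DNA damage repair.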

[2] = NCI Yeast Anticancer Drug Screen. Data for the wt1 strain (AID 149);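 note: 0% = growth of vehicle-treated wt1 cultures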; details: S. cerevisiae wt1 strain (SPY 50644) growth inhibition, active compounds read high
Summary of the method: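 Readout: yeast growth inhibition, normalised to vehicle controls, in the wt1 strain exposed to test compounds.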

[3] = NCI Yeast Anticancer Drug Screen. Data for the rad50EPP+ strain (AID 151);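 note: 0% = growth of vehicle-treated control cultures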; details: S. cerevisiae rad50 mutant strain, active compounds read high
Summary of the method: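 Genetically defined yeast (rad50EPP+, DNA damage repair alteration) is grown with compound, and inhibition of growth is expressed relative to vehicle-treated controls.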

[4] = NCI Yeast Anticancer Drug Screen. Data for the mgt1 strain (AID 153); details: S. cerevisiae mgt1 mutant growth inhibition, active compounds read high
Summary of the method: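 In the mgt1 strain, test compounds were added and growth inhibition was determined relative to vehicle-treated controls.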

[5] = NCI Yeast Anticancer Drug Screen. Data for the rad50 strain (AID 155);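 note: 0% = growth of vehicle-only cultures of the same strain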; details: S. cerevisiae rad50 strain growth inhibition, active compounds read high
Summary of the method: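 Compounds were tested on a yeast strain with an engineered DNA damage repair alteration; the reported value is growth inhibition normalised to vehicle treatment.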

[6] = NCI Yeast Anticancer Drug Screen. Data for the sgs1 mgt1 strain (AID 161);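 note: 0% = growth of cultures given vehicle only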; details: S. cerevisiae sgs1 mgt1 strain, active compounds read high
Summary of the method: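 Test agents were incubated with a DNA-repair-mutant yeast strain. Growth was then read and compared against vehicle-treated controls.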

[7] = NCI Yeast Anticancer Drug Screen. Data for the cln2 rad14 strain (AID 165);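 note: 0% = growth equal to vehicle treated cultures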; details: S. cerevisiae cln2 rad14 strain, active compounds read high
Summary of the method: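 Test compounds were added to cln2 rad14 yeast cultures; inhibition of growth was then determined by comparison with vehicle treatment.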

[8] = NCI Yeast Anticancer Drug Screen. Data for the bub3 strain (AID 167); details: S. cerevisiae bub3 mutant strain, active compounds read high
Summary of the method: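 Growth of a checkpoint-deficient yeast mutant is measured after compound exposure. Values represent inhibition relative to vehicle.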

[9] = NCI Yeast Anticancer Drug Screen. Data for the wt2 strain (AID 169);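 note: 0% = growth of vehicle-treated yeast cultures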; details: S. cerevisiae wt2 strain growth inhibition, active compounds read high
Summary of the method: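 The panel's yeast strains carry defined changes in DNA repair or cell cycle genes. Each strain is grown with compound, and growth loss is scored relative to vehicle.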

[10] = NCI Yeast Anticancer Drug Screen. Data for the mlh1 strain (AID 171);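 note: 0% = growth of vehicle-treated control cultures of the same strain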; details: S. cerevisiae mlh1 strain growth inhibition, active compounds read high
Summary of the method: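 Inhibition values reflect reduced yeast growth in the presence of compound, referenced to vehicle controls, using a strain chosen for its alteration in DNA repair or cell cycle control.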

[11] = NCI Yeast Anticancer Drug Screen. Data for the mlh1 rad18 strain (AID 175); details: S. cerevisiae mlh1 rad18 strain growth inhibition, active compounds read high
Summary of the method: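 Inhibition values reflect reduced growth of mutant yeast versus vehicle-treated controls following compound exposure; the mutations affect DNA damage repair.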

[12] = NCI Yeast Anticancer Drug Screen. Data for the rad18 strain (AID 177); details: S. cerevisiae rad18 mutant growth inhibition, active compounds read high
Summary of the method: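 Steps: expose repair-mutant yeast to compound; measure growth; express as inhibition relative to vehicle control.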

[13] = NCI Yeast Anticancer Drug Screen. Data for the mec2-1 strain (AID 157); details: S. cerevisiae mec2-1 strain, active compounds read high
Summary of the method: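 Each compound was tested on mec2-1 yeast, a strain altered in DNA damage repair or cell cycle control. Growth inhibition is reported relative to vehicle.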

[14] = NCI Yeast Anticancer Drug Screen. Data for the rad14 strain (AID 159);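 note: 0% = growth of vehicle-treated control cultures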; details: S. cerevisiae rad14 strain growth inhibition, active compounds read high
Summary of the method: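 Compound-treated yeast with a defined DNA-repair lesion; growth inhibition normalised to vehicle-treated cultures.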

[15] = NCI Yeast Anticancer Drug Screen. Data for the CLN2oe strain (AID 163);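 note: 0% = growth of vehicle-only control cultures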; details: S. cerevisiae CLN2oe strain, active compounds read high
Summary of the method: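 First, the altered yeast strain was treated with each compound; second, its growth was measured; finally, inhibition was derived by comparison with vehicle controls.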

[16] = NCI Yeast Anticancer Drug Screen. Data for the sgs1 strain (AID 173);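 note: 0% = growth of vehicle-only control cultures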; details: S. cerevisiae sgs1 mutant, active compounds read high
Summary of the method: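 Vehicle-treated cultures served as reference for growth inhibition of a yeast strain altered in DNA damage repair or cell cycle control after compound exposure.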

[17] = at 5.0 µM (retest, dose inferred, filed as 0.5)
[18] = at 50.0 µM (retest, dose inferred, filed as 5.0)

Measured: growth inhibition

ClCCCOc1c(Cl)cc(Cl)cc1Cl
inactive: [1]; at 1.2 µM -2% | [1]; at 3.7 µM 2% | [1]; at 11.0 µM 5% | [1]; at 33.0 µM -3% | [1]; at 100.0 µM 10% | [2]; at 1.2 µM -1% | [2]; at 3.7 µM -2% | [2]; at 11.0 µM -3% | [2]; at 33.0 µM -5% | [2]; at 100.0 µM -1% | [3]; at 1.2 µM -4% | [3]; at 3.7 µM 4% | [3]; at 11.0 µM 13% | [3]; at 33.0 µM 10% | [3]; at 100.0 µM 32% | [4]; at 1.2 µM 0% | [4]; at 3.7 µM -1% | [4]; at 11.0 µM -2% | [4]; at 33.0 µM -1% | [4]; at 100.0 µM 1% | [5]; at 1.2 µM -2% | [5]; at 3.7 µM 4% | [5]; [17] 1% | [5]; at 11.0 µM 5% | [5]; at 33.0 µM 0% | [5]; [18] 13% | [5]; at 50.0 µM -7.15% | [5]; at 100.0 µM 10% | [6]; [17] 17% | [6]; [18] 15% | [6]; at 50.0 µM -2.55% | [7]; [17] 16% | [7]; [18] 25% | [7]; at 50.0 µM 29.6% | [8]; at 1.2 µM 0% | [8]; at 3.7 µM 1% | [8]; [17] 14% | [8]; at 11.0 µM -2% | [8]; at 33.0 µM -1% | [8]; [18] 13% | [8]; at 50.0 µM 0.6% | [8]; at 100.0 µM 0% | [9]; at 1.2 µM -7% | [9]; at 3.7 µM 1% | [9]; at 11.0 µM -7% | [9]; at 33.0 µM -2% | [9]; at 100.0 µM -8% | [10]; at 1.2 µM -2% | [10]; at 3.7 µM 0% | [10]; at 11.0 µM 3% | [10]; at 33.0 µM -1% | [10]; at 100.0 µM 9% | [11]; [17] 15% | [11]; [18] 60% | [11]; at 50.0 µM 27.1% | [12]; at 1.2 µM -4% | [12]; at 3.7 µM 12% | [12]; at 11.0 µM 12% | [12]; at 33.0 µM -2% | [12]; at 100.0 µM 6%

O=[N+]([O-])c1ccc2nc(=S)[nH]n2c1
inactive: [1]; at 1.2 µM -3% | [1]; at 3.7 µM -2% | [1]; at 11.0 µM -2% | [1]; at 33.0 µM 10% | [1]; at 100.0 µM 65% | [2]; at 1.2 µM -3% | [2]; at 3.7 µM -2% | [2]; at 11.0 µM -7% | [2]; at 33.0 µM -8% | [2]; at 100.0 µM 41% | [4]; at 1.2 µM 0% | [4]; at 3.7 µM -4% | [4]; at 11.0 µM -4% | [4]; at 33.0 µM -8% | [4]; at 100.0 µM 1% | [5]; at 1.2 µM -4% | [5]; at 3.7 µM -1% | [5]; [17] -130% | [5]; at 11.0 µM 13% | [5]; at 33.0 µM 19% | [5]; at 50.0 µM 58.6% | [13]; at 1.2 µM 1% | [13]; at 3.7 µM -1% | [13]; [17] -42% | [13]; at 11.0 µM -5% | [13]; at 33.0 µM 0% | [13]; [18] -7% | [13]; at 50.0 µM 24.1% | [13]; at 100.0 µM 34% | [14]; at 1.2 µM 3% | [14]; at 3.7 µM -1% | [14]; at 11.0 µM 6% | [14]; at 33.0 µM 12% | [14]; at 100.0 µM 59% | [6]; [17] -58% | [6]; [18] 22% | [6]; at 50.0 µM 23.9% | [15]; at 1.2 µM -2% | [15]; at 3.7 µM -2% | [15]; at 11.0 µM -4% | [15]; at 33.0 µM -5% | [15]; at 100.0 µM 36% | [7]; [17] -59% | [7]; [18] 2% | [7]; at 50.0 µM -7.5% | [8]; at 1.2 µM -9% | [8]; at 3.7 µM -8% | [8]; [17] -71% | [8]; at 11.0 µM -5% | [8]; at 33.0 µM -5% | [8]; at 50.0 µM -6.7% | [8]; at 100.0 µM 65% | [9]; at 1.2 µM -2% | [9]; at 3.7 µM -1% | [9]; at 11.0 µM -2% | [9]; at 33.0 µM -3% | [9]; at 100.0 µM 12% | [10]; at 1.2 µM 7% | [10]; at 3.7 µM -5% | [10]; at 11.0 µM -3% | [10]; at 33.0 µM -2% | [10]; at 100.0 µM 26% | [16]; at 1.2 µM 0% | [16]; at 3.7 µM -2% | [16]; at 11.0 µM -5% | [16]; at 33.0 µM 0% | [16]; at 100.0 µM 47% | [11]; [17] -133% | [11]; at 50.0 µM 46.1% | [12]; at 1.2 µM -2% | [12]; at 3.7 µM 0% | [12]; at 11.0 µM 2% | [12]; at 33.0 µM 7% | [12]; at 100.0 µM 60%
active: [5]; [18] 94% | [5]; at 100.0 µM 98% | [8]; [18] 76% | [11]; [18] 78%

From PubChem BioAssay (NCI)
